PubChem BioAssay AID435019 (Southern Research Specialized Biocontainment Screening …, 2010)
Screen size: about 2,300 compounds; about 1,200 (52%) were called active. How the calls were made is not given here. So high a share suggests a set chosen from earlier hits. The list shows a part of the results. Results with a measured potency or affinity are listed apart.

assay: mammalian cell cytotoxicity, dose response, cytotoxicity control for M. tuberculosis inhibitor project (AID 435019); settings: cytotoxicity counter-screen; series mostly up to 40 µM; viability: at the top concentration;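 further: 0% = background wells and 100% = vehicle-treated cells; lower values mean fewer viable cells so more cytotoxicity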

SMILES | viability
CSc1nsc(SCC(=O)N2CCCCC2)n1 | 99.7% (inactive)
NNC(=S)NCc1ccc2c(c1)OCO2 | 99% (inactive)
Cc1cc(NC(=O)c2noc3c2CCCC3)nn1Cc1ccc(Cl)cc1 | 84.7% (inactive)
CCOc1ccc(/C=N/OCC(=O)Nc2cc(C)on2)cc1 | 96.8% (inactive)
COCCCN=C1NN=C(c2cc(C)n(Cc3ccco3)c2C)CS1 | 33.4% (inactive)
Cc1ccc(C2=NN(C)c3nc4ccccc4n3C2)cc1 | 84.9% (inactive)
COc1ccc(OC)c(CN2CCN(C(=O)CNC(=O)c3ccc(C(C)(C)C)cc3)CC2)c1 | 97% (inactive)
Cc1cc(NC(=O)CCN2C(=O)C3C4C=CC(C4)C3C2=O)ccc1Br (configuration not stated) | 97.6% (inactive)
COc1ccc(-c2c(C#Cc3ccsc3)c3ccccc3n2C)cc1 | 89.6% (inactive)
CCOC(=O)c1ccc(NC(=O)C(C)Sc2nc(O)c(-c3ccccc3)c(=O)[nH]2)cc1 (configuration not stated) | 88.8% (inactive)
O=C(Nc1ccc(C2=NCCN2)cc1)c1ccc(Cl)c(C(=O)Nc2ccc(C3=NCCN3)cc2)c1 | 97.4% (inactive)
CC(=O)c1sc(NC(=O)c2cc(=O)c3ccccc3o2)nc1C | 84.2% (inactive)
C=CCc1cccc(CNc2cnc3ccccc3c2)c1O | 88.8% (inactive)
Cc1cc(-c2cc(-c3ccccc3)on2)nc(NC2CCCC2)n1 | 85.9% (inactive)
Cc1ccsc1/C=N/Nc1ccc(F)cc1F | 95.7% (inactive)
CC(C)(C)c1nc2sc3c(c2c(=O)o1)CCCC3 | 93.7% (inactive)
Cc1ccc(CNC(=O)c2sc3nc4c(c(C(F)(F)F)c3c2N)CCC4)cc1 | 94.3% (inactive)
COc1ccc(C(=O)C2CCCN(C3CSCCSC3)C2)c(C)c1 (configuration not stated) | 83.2% (inactive)
CN(Cc1ccc(Br)cc1)C(=O)CCN1C(=O)c2cccc([N+](=O)[O-])c2C1=O | 86.3% (inactive)
CN1C(=O)c2cccc3c(Br)ccc(c23)C1=O | 97.7% (inactive)
O=C(Nc1ccc(Cl)cc1)N(C1=NCCC1)c1ccc(OC(F)F)cc1 | 82.3% (inactive)
O=C(c1ccco1)N1CCN(C(=O)C2CC(c3ccc(Cl)c(Cl)c3)=NO2)CC1 (configuration not stated) | 84.7% (inactive)
c1ccc(-c2nc(N3CCCC3)nc3ccccc23)cc1 | 92.6% (inactive)
O=c1cc2[nH]c3ccccc3c(=O)n2nc1-c1ccccc1 | 98.3% (inactive)

SMILES | viability
CCOC(=O)N/N=C(/C)c1ccc([N+](=O)[O-])o1 | 84.4% (inactive)
CN1/C(=C\C(=O)COC(=O)c2ccc([N+](=O)[O-])o2)C(C)(C)c2ccccc21 | 98.5% (inactive)
CCOc1cc(C2NN=C(c3ccc(C)cc3)S2)ccc1O (configuration not stated) | 82% (inactive)
N#C/C(=C1\CCCN1)c1nc(-c2ccccc2)cs1 | 82% (inactive)
O=C(Nc1ccc(-n2cccc2)cc1)C1CC1 | 92.5% (inactive)
Cc1ccc(NC(=O)C2C3/C=C\CCCCC32)cc1C (configuration not stated) | 96.5% (inactive)
COc1cccc(-n2nnc3c(=O)n(CC(=O)N4CCC(Cc5ccccc5)CC4)cnc32)c1 | 80.7% (inactive)
Cc1ccc(S(=O)(=O)NCc2ccc(C(=O)NCCCN3CCC(Cc4ccccc4)CC3)cc2)cc1 | 94.2% (inactive)
CCCCCCSc1nsc(NC(=O)CC(C)C)n1 | 85% (inactive)
Cc1c(OCc2ccccc2)c(=O)ccn1Cc1ccc(Cl)cc1 | 87.7% (inactive)
CC(=O)N1C(Nc2ccc(Cl)cc2)CCN1c1ccccc1 (configuration not stated) | 102% (inactive)
Nc1ccc2c(c1)oc1ccccc12 | 87.4% (inactive)
Cc1ccc(-n2[nH]c(C)c(C=Nc3ccc(S(=O)(=O)Nc4nccs4)cc3)c2=O)c(C)c1 | 88.1% (inactive)
Cc1ccccc1C(=O)Nc1ccc(N(C)C)c2ccccc12 | 95.2% (inactive)
N/C(=N\OC(=O)Nc1ccc(Cl)c(Cl)c1)c1ncc(C(F)(F)F)cc1Cl | 92.2% (inactive)
CC(C)C(=O)N1CCC2(CC1)Oc1ccc(Cl)cc1C(=O)C21CC(c2ccccc2)=NO1 (configuration not stated) | 83.4% (inactive)
COc1ccc(C(=O)OCC(=O)c2ccc(Br)s2)c(OC)c1 | 94.2% (inactive)
CCOC(=O)C1CCCc2c1[nH]c1c(C(N)=O)cccc21 (configuration not stated) | 92.2% (inactive)
O=C(OCc1ccccc1F)c1cnc(Cl)c(Cl)c1 | 94.4% (inactive)
O=C(OCc1ccc([N+](=O)[O-])cc1)c1cc2ccccc2oc1=O | 103% (inactive)
COc1ccccc1C1=NOC(COC(=O)c2ccc([N+](=O)[O-])cc2)C1 (configuration not stated) | 97.8% (inactive)
CCCCS/C(N)=N/N=C/c1cc(C)ccc1O | 85.3% (inactive)
Nc1ccc(Oc2ccc(F)cc2)nc1 | 100% (inactive)
CCOC(=O)c1cc(-c2cccc([N+](=O)[O-])c2)on1 | 96.6% (inactive)

SMILES | viability
CNC(=S)Nc1ccc(N2CCN(c3ccc(C(F)(F)F)cn3)CC2)nc1 | 92.3% (inactive)
CCCCCCC#Cc1ccc2c(c1)COc1c3ccccc3nn1-2 | 83.6% (inactive)
COc1cc(N)c(Cl)cc1C(=O)N[C@H]1CCN(CCCOc2ccc(F)cc2)C[C@H]1OC | 95% (inactive)
O=C(NC1CCCCCC1)c1ccccc1-c1ccccc1 | 83.2% (inactive)
N#CC(C(=O)Nc1ccccc1)=C1Nc2ccccc2N1 | 80.9% (inactive)
Cc1ccccc1C(=O)Nc1ccccc1C(=O)NCC(C)C | 90.5% (inactive)
CSc1nc2nc3c(c(=O)n2[nH]1)CCCC3 | 96.8% (inactive)
c1ccc(CCNc2ncnc3c2cnn3-c2ccccc2)cc1 | 84.7% (inactive)
CCSc1ncc(/C=N/Nc2ccccc2)n1C | 84.5% (inactive)
CN1/C(=C\C(=O)C[n+]2ccc(C(=O)c3ccccc3)cc2)C(C)(C)c2ccccc21 | 96.7% (inactive)
CCOC(=O)c1ccc2c(c1)C(=O)N(C1CCCCC1)C2=O | 92.8% (inactive)
CCCN(CC1CC1)C(=O)COC(=O)c1ccc2c(c1)C(=O)N(c1ccc(OCC)cc1)C2=O | 94.9% (inactive)
CN(C)C=Nc1ccc2nn(-c3ccccc3)nc2c1 | 93.2% (inactive)
COC(=O)CSc1[nH]c2ccc(Br)cc2c1[N+](=O)[O-] | 93.3% (inactive)
CCOC(=O)c1csc(-c2snnc2C)n1 | 95.6% (inactive)
O=C(COC(=O)C1CC2CCCC(C1)C2=O)NNC(=O)c1ccccc1F (configuration not stated) | 101% (inactive)
Cn1nnc(NC(=S)NC(=O)c2ccc(-c3ccc(Br)cc3)o2)n1 | 92.3% (inactive)
NC(=S)NNc1ccc(Cl)c(Cl)c1 | 96.9% (inactive)
Nc1ccc(C(=O)OCCCc2nc3cc4ccccc4cc3[nH]2)cc1 | 90.5% (inactive)
CS(=O)(=O)c1ncc(Cl)c(C(=O)Nc2ccc(OC(F)F)cc2)n1 | 87.7% (inactive)
COCCOC(=O)c1ccc(NC(=O)COc2ccc([N+](=O)[O-])cc2)cc1 | 101% (inactive)
CC1CCN(C(=O)C2CCN(c3nnc(-n4cccc4)s3)CC2)CC1 | 86.7% (inactive)
COCc1nnc(NC(=O)C2CC(=O)N(c3ccc(C)c(Cl)c3)C2)s1 (configuration not stated) | 87.4% (inactive)
COc1ccc2c(c1)[C@@H]1[C@H](CO2)[C@H](c2ccccc2)[C@]2(C)C(=O)Nc3ccc(C)cc3C(=O)N12 | 84.9% (inactive)
